Results published in PubChem BioAssay (NCI).
About 83,000 compounds went through this panel and 20% of them were active in at least one assay; those are over-represented in the sample as a whole.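 Values shown are percent growth following 48 h exposure of cells in 96-well plates to a single concentration of compound; below 10 was considered active.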 Unmarked numbers belong to inactive results. Active and inactive are the calls of the source.

What follows are compounds tested on RXF 393 renal (assay: NCI-60 one-dose screen, 48 h (100 = growth as untreated, 0 = no growth, -100 = all killed)). Details: 10 µM unless noted.
In the case of `Cc1ccc(Cl)cc1Nc1nc(C(F)(F)F)ccc1C(=O)N/N=C/c1cccnc1`, the growth is reported as 11.6%. Work on `Fc1ccc(-c2nn(-c3ccccc3)cc2-c2nc3ccccc3o2)cc1` yielded a growth of 105%. With `CCOC(=O)C(=Cc1cccc(Br)c1)C(=O)OCC` the growth was 40.3%. With `COc1cccc(NC(=O)Cn2cc(CN3CCN(c4ccnc5cc(Cl)ccc45)CC3)nn2)c1` the growth was 95%. `CCOC(=O)c1cc2c(=O)oc3ccccc3c2oc1=O` gave a growth of 99.8%. With `O=C(Nc1cc(Cl)ccc1O)c1ccc(Nc2ccnc(C(F)(F)F)c2)cc1` the growth was 98.9%. Compound `C=C(C)[C@@H]1CC[C@]2(C(=O)O)CC[C@]3(C)[C@H](CC[C@@H]4[C@@]5(C)C[C@@H](Cc6cn(CCO[C@@H]7O[C@H](COC(C)=O)[C@H](OC(C)=O)[C@H](OC(C)=O)[C@H]7OC(C)=O)nn6)[C@H](O)C(C)(C)[C@@H]5CC[C@]43C)[C@@H]12` has a growth of 77.5%. In the case of `CC(C)CCC[C@@H](C)[C@H]1CC[C@H]2[C@@H]3CC=C4C[C@@H](C(C(=O)O)C(=O)O)CC[C@]4(C)[C@H]3CC[C@]12C`, the growth is reported as -49.8% (active). With `O=S(=O)(Nc1ccc(Cl)cc1)c1ccc(-c2cnc(C3CC3)o2)cc1` the growth was -10.1% (active). For `C#CCOc1ccc2ncnc(Nc3ccc(NC(=O)CCl)cc3)c2c1`, the growth was -59.9% (active). `CCOC(=O)C1=C(NC)OCC1=O` gave a growth of 100%. `COC(=O)c1c2c(c(C)[n+]([O-])c1C)C(=O)C=C(NCc1ccc(Br)cc1)C2=O` was tested, and the growth was -46.1% (active).
